# Only some compounds are listed: those with a hit (about 2% of all), similar ones and a draw of the others.
# PKA-R2B activ: PKA-R2B complex activation; P22694+P31323; PKA-R2B holoenzyme dissociation, Cy5-IP20 fluorescence polarization; R2B truncated from residue 108, S112A mutant; 0% DMSO only, 100% 113 µM cGMP; activation, % at 11.4 µM; actives 0.079% (n = 340,000); AID 504700;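 active means activation above a cutoff set at the mean over all compounds plus 3 SD, cut at about 18% in these data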;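 further: higher means more holoenzyme dissociation and a rise in polarization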
# Target sequence (P31323 whole entry, looked up, other chains not shown, the tested form may be a part): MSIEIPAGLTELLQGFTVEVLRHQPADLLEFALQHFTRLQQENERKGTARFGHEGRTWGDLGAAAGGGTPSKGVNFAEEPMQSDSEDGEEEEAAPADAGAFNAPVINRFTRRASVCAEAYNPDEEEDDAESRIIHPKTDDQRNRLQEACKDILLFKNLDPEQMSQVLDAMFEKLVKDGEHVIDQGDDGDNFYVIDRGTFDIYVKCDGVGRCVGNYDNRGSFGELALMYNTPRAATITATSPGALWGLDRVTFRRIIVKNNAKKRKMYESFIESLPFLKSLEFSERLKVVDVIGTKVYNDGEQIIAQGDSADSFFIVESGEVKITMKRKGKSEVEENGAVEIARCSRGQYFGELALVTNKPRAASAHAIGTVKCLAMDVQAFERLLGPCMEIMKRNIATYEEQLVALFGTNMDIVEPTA
# SUMO Mot1 rescue: inhibitors of SUMOylation pathway: yeast Mot1-301 growth rescue; growth rescue, % at 18.8 µM; S. cerevisiae Mot1-301 growth rescue, ATP luminescence, 38.5C; percent above DMSO median, 100 means doubled; actives 1% (n = 320,000);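 active means every valid replicate shows activation above 250% relative to neutral control wells; inactive means the rest, any valid replicate at or below 250%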;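 further: OY570 slx delta 5 strain wells were the positive control but not used for scaling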
# bovine MsrA act: bovine methionine sulfoxide reductase A activation; purified bovine MsrA, absorbance read-out; activation, % at 10.6 µM; actives 0.3% (n = 360,000); in the data active means activation above about 7.5%;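 further: 0% = vehicle and 100% = reference activator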
# MsrA inh: inhibits bovine methionine sulfoxide reductase A; AID 651718; inhibition, % at 15.5 µM; purified bovine MsrA, absorbance read-out; actives 0.75% (n = 360,000);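 further: 0% = vehicle wells with enzyme and 100% = reference inhibitor wells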
# PKA-R1A act: activators of PKA-R1A complex | P00514+P68181 | activation, % at 11.4 µM | actives 0.083% (n = 340,000) | PKA-R1A dissociation, Cy5-IP20 fluorescence polarization; scaled: DMSO 0%, 113 µM cGMP 100%;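 active means percent activation above the mean of all tested compounds plus 3 SD, cut at about 19% in these data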;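 further: higher means more PKAc released from R1A so a rise in polarization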
# MsrA inh confirm: confirmation of bovine MsrA inhibitors; shares compounds with MsrA inh; purified bovine MsrA, absorbance read-out; inhibition, % at 15.5 µM; actives 41% (n = 2,300); AID 651822;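 further: coupled to thioredoxin reductase with NADPH and selenocystamine and DMSO as substrate; 0% = vehicle only and 100% = full effect of reference inhibitor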
# * marks the source's active call; other numbers are inactive results; nt = not tested or not shown. Unless noted, no stated cut-off is given here; in the data, active means inhibition above about 4.5%; inactive means the rest.
SMILES,PKA-R2B activ,SUMO Mot1 rescue,bovine MsrA act,MsrA inh,PKA-R1A act,MsrA inh confirm
Cn1cc(/C=C2\SC(=O)NC2=S)c2ccccc21,-12,nt,-11,22*,6,7.0*
O=C1NC[C@H](CCCCN2C[C@H](Cc3ccccc3)N(CCC3CCCCC3)C(=O)C2=O)N(CCc2ccccc2)C1=O,nt,nt,-1,1,nt,nt
COc1ccc(/C=C(\NC(=O)c2ccco2)C(=O)Nc2ccc(C(C)=O)cc2)cc1,-3,26,-9,5.4*,-7,6.2*
Cc1nc(Nc2ccncc2)c2oc3ccccc3c2n1,-8,4,-9,5.4*,-3,2
CCc1nnc(NC(=O)/C=C/c2ccco2)s1,7,16,-8,6.8*,1,6.2*
CCc1cc(C(=O)O)c(NC(=O)/C=C/c2ccc(OC)cc2)s1,-9,nt,-3,3,-14,nt
Cc1ccc(/C(CSc2nccn2-c2ncc(C(F)(F)F)cc2Cl)=N\O)cc1,-8,6,1,8.6*,-3,0
COc1cc(/C=N/NC(=S)NCCN2CCOCC2)cc(OC)c1O,-6,-22,-8,5.2*,-20,5.7*
COc1cc(C2c3[nH]c4ccccc4c3C[C@H]3C(=O)N(CCO)CC(=O)N23)cc(OC)c1OC (stereo not given in full),1,-8,-2,0,-7,nt
Nc1nc(N)c2sc3nc(C(F)(F)F)cc(C(F)(F)F)c3c2n1,-3,6,-3,7.5*,-13,1
CC(C)N(C(=O)CSc1nnc(Cn2nnc3ccccc32)n1C)C(C)C,-6,5,-1,0,-9,nt
CC(C)CNC(=O)c1cc([N+](=O)[O-])ccc1N1CCOCC1,1,17,-4,1,-9,nt
COc1ccc(C2=NS(=O)(=O)N(C)C(C(=O)NCc3ccccn3)=C2)cc1,-3,-3,-1,4.7*,10,3
CS(=O)(=O)c1ccccc1C(=O)N(CCc1ccccc1)Cc1ccccc1,-4,-5,-7,-1,-15,nt
CC(=O)Nc1cccc(OCC(=O)Nc2ccccc2)c1,-14,7,-6,0,-5,nt
C[C@H](O)[C@@H]1CN2CCc3c([nH]c4c(-c5ccccc5)cccc34)[C@@H]2C[C@@H]1N(C)C(=O)NC1CCCCC1,nt,nt,nt,-1,nt,nt
Cc1c(O)ccc2c(-c3ccccc3)cc(=O)oc12,3,7,-6,41*,6,35*
O=C1CC(C(=O)O)S/C(=N\N=C\c2ccc(Br)cc2)N1 (stereo not given),-2,11,-16,4.9*,7,3
COc1cc(/C=N/NC(=O)C(=O)NCC2CCCO2)ccc1O (stereo not given),-11,-18,-8,4.8*,-15,4
CCNC(=O)N1CCN(c2ccc(N3CCN(Cc4ccccc4)[C@@H](C)C3)c(C)c2)[C@H](C)C1,nt,nt,nt,1,nt,nt
CCCNC(=O)c1cc(C2CCCN(S(=O)(=O)c3cccs3)C2)on1 (stereo not given),nt,nt,0,-1,nt,nt
O=C(O)c1ccc(N/N=C/c2c(F)cccc2Cl)cc1,-2,14,-6,6.5*,0,4
COC(=O)[C@]12C[C@H](CC(=O)NCc3ccccc3)C(=O)N(Cc3ccccc3)C1=C[C@H](C(C)C)O[C@@H]2C1CC1,nt,nt,nt,-1,nt,nt
N#C/C(=C/c1ccc(CNS(=O)(=O)c2ccccc2)o1)C(=O)NCc1ccccc1,5,-3,-3,4.8*,1,4
CCCCCn1cc(CCC(=O)Nc2ccc(N(C)c3ccccn3)cc2)c2ccccc21,nt,nt,nt,0,nt,nt
SMILES,PKA-R2B activ,SUMO Mot1 rescue,bovine MsrA act,MsrA inh,PKA-R1A act,MsrA inh confirm
COC(=O)c1cc2c(c3c4cc(C)ccc4n(S(=O)(=O)c4ccccc4)c13)C(=O)N(Cc1ccc(C(F)(F)F)cc1)C2,nt,nt,nt,0,nt,nt
O=C(O)c1ccc(/C=C/c2ccc3cccc(O)c3n2)cc1,3,nt,-5,5.6*,-6,5.3*
O=C(N[C@H](C(=O)N1CCC[C@H]1C(=O)NC1CCCC1)C1CCCCC1)C1CCCC1,nt,nt,nt,-1,nt,nt
O=C(CN1CCCCC1)N1c2ccccc2CCc2ccccc21,3,7,2,-1,-11,nt
O=C(Nc1ccccc1C(=O)NCC1CC1)c1cccs1,nt,nt,nt,0,nt,nt
CN(C)c1ccc(C(=O)OCC(=O)N2CCCC2)cc1,-4,-2,-4,5.7*,-6,2
COc1ccc(/C(C)=N\Nc2nc(-c3ccc(Cl)cc3)cc(C(F)(F)F)n2)cc1OC,-3,116,-1,1,-16,nt
C/C(=N\Nc1ccc(S(N)(=O)=O)cc1[N+](=O)[O-])c1ccccc1O,2,-5,-15,9.9*,1,4.7*
CCOC(=O)C1=C[C@@H](C(C)(C)C)N(S(=O)(=O)c2ccc([N+](=O)[O-])cc2)[C@H]1c1ccccc1Cl,nt,nt,nt,2,nt,nt
N#C/C(=N\O)c1nc2ccccc2s1,0,-12,-7,4.7*,-7,3
Cc1nc2ccccn2c(=O)c1NC(=O)c1cccc2ccccc12,0,-6,-4,4,3,nt
CCc1nc(Nc2ccncc2)c2oc3ccccc3c2n1,-16,108,-4,4.7*,0,4
CNC[C@@H]1OCc2cnnn2CCCC(=O)N([C@@H](C)CO)C[C@H]1C,nt,nt,nt,2,nt,nt
COCCNc1nc(Nc2ccc(C#N)cc2)c2sccc2n1,nt,nt,-2,5.1*,nt,2
CC(=O)Nc1cc(Cl)c(N=Cc2ccc(O)cc2O)cc1Cl,3,306,-4,1,0,nt
CC(=O)Cc1nsc(NC(=O)c2ccc(-c3ccc(F)cc3)o2)n1,-1,9,-6,7.0*,3,5.4*
c1ccc2c(c1)OCc1nccn1-2,nt,nt,nt,-1,nt,nt
CN(CC1COc2ccccc2O1)C(=O)c1ccc(N(C)C)cc1 (stereo not given),10,3,-2,0,-1,nt
CC(=O)NCc1ccc(S(=O)(=O)N/N=C/c2ccc(N(C)C)cc2)cc1,-3,-12,-4,5.6*,-3,3
CCCc1nc(SCc2ccccn2)c2c(=O)n(C)c(=O)n(C)c2n1,-4,-5,-3,11*,-7,9.2*
Cn1c(/C(C#N)=C(\O)c2cc(Cl)sc2Cl)nc2ccccc21,-10,-24,-3,1,-8,nt
O=C1CCC(/C=C/c2ccccc2)=NN1,-6,10,-2,4,-5,nt
CC(NC(=O)c1ccc(=O)oc1)c1ccccc1 (stereo not given),3,-9,-5,7.2*,0,7.4*
CCCCOCCCNC(=O)C[C@H]1C[C@@]2(C(=O)OC)C(=C[C@H](C(C)(C)C)O[C@@H]2C)N(Cc2ccccc2)C1=O,nt,nt,nt,1,nt,nt
O=C(O)COc1ccccc1/C=N/NC(=O)c1cc(-c2ccc(Cl)cc2)nc2ccccc12,3,-15,-6,5.0*,1,4
COC(=O)c1cc2c(c3c4cc(C)ccc4n(S(=O)(=O)c4cccc(C)c4)c13)C(=O)N(Cc1ccc(C(F)(F)F)cc1)C2,nt,nt,nt,0,nt,nt
O=C(COc1ccccc1)Nc1ccc2oc(=O)ccc2c1,-6,-6,-2,-1,10,nt

# Bioassay records as filed in PubChem.
